ChEMBL document CHEMBL3433997, “St. Jude Leishmania screening dataset” (2016)

Molecular target: Solute carrier family 2, facilitated glucose transporter member 1 (Homo sapiens) (UniProt P11166)
Experiment: ST_JUDE_LEISH: Cytotoxicity at 2uM final concentration against transgenic Leishmania Mexicana promastigotes LmGLUT1 that are glucose transport deficient and complemented with the human glucose transporter GLUT1. Activity is measured by DNA content using SYBR green in vitro
Assay type: functional

Chain of Solute carrier family 2, facilitated glucose transporter member 1 (Homo sapiens) (P11166 whole entry): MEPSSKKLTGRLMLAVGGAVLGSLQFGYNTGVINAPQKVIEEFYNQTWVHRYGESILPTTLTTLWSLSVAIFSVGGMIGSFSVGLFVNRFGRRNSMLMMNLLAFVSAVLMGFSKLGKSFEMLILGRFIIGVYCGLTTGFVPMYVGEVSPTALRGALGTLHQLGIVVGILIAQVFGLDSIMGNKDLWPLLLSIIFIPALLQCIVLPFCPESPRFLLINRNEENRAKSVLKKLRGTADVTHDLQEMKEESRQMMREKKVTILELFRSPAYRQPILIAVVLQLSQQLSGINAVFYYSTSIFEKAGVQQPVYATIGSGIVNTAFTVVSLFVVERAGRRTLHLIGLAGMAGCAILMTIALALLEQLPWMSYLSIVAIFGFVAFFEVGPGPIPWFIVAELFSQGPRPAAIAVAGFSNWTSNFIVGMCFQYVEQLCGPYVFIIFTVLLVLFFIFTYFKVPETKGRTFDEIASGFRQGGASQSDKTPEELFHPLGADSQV

| Structure (SMILES) | inhibition |
| --- | --- |
| O=C(Nc1cccc(C(F)(F)F)c1)Nc1nc2ccc([N+](=O)[O-])cc2s1 | 4.59% |
| CN(C)C(CNc1ncnc2cc(Cl)ccc12)Cc1ccccc1 (stereo not given) | 4.67% |
| CCC(=O)N1CCc2cc(Br)cc(S(=O)(=O)N3CC(C)CC(C)C3)c21 (stereo not given) | 5.05% |
| O=C(NCCN1CCC(c2ccncc2)CC1)c1cccc(Nc2nccc(Nc3ccc(Oc4ccccc4)cc3)n2)c1 | -0.12% |
| CC(C)CCNC(=O)C1Cc2c([nH]c3cc(Br)ccc23)C2(CCN(Cc3ccccc3)CC2)N1 (stereo not given) | 15% |
| CCN(CC)Cc1cccc(-c2cc3c(-c4ccc(C(=O)O)c(C(C)C)c4)ccnc3[nH]2)c1OC | 12% |
| COCCNCc1ccc(-c2ccc(CNc3ccc4ncccc4c3)cc2)cc1 | 2% |
| CCc1cn2c3c(cc(C(=O)N[C@@H](Cc4ccccc4)[C@H](O)CNC4CC4)cc13)N(CC)S(=O)(=O)CC2 | -0.74% |
| CCN(CC1CCN(CC2(O)CCOCC2)CC1)c1cc(C)nc(Nc2ccc(Cl)cc2)n1 | -1.01% |
| COc1ccc2ccccc2c1C=NN=c1cc(C)[nH]c2cc(C(F)(F)F)ccc12 | 10.2% |
| COc1cc2ccccc2cc1OCCCN1CCN(CC(c2ccc(F)cc2)N2CCN(C(C)C)CC2)CC1 (stereo not given) | -2.97% |
| Cc1[nH]c(C)c(C(F)(F)F)c(=O)c1-c1ccc(Oc2ccc(OC(F)(F)F)cc2)cc1 | 2.24% |
| Cc1cnc2ccc(NS(=O)(=O)c3ccc4c(Cl)cccc4c3)cc2c1N1CCNCC1 | 1.16% |
| CCCC(C)Nc1nc(C)cc(N[C@@H](CC(C)C)C(=O)NCc2ccc(C)cc2)n1 (stereo not given in full) | 3.04% |
| OCCN1CCN(Cc2ccc(-c3cccc(-c4nc5cc(F)ccc5[nH]4)c3)cc2)CC1 | 2.82% |
| Cc1cc(NC(=O)NCCN2CCC(NS(=O)(=O)c3cccc(Br)c3)C2)c2ccccc2n1 (stereo not given) | 1.93% |
| NC1CCN(Cc2ccc(-c3cccc(-c4nc5ccccc5[nH]4)c3)cc2)C1 (stereo not given) | 5.49% |
| COc1ccc2nccc([C@@H](O)CN3CCC(NCc4nc5cc(F)cc(F)c5[nH]4)CC3)c2c1 | 3.31% |
| CN1CCN(c2cc3c(cc2Cl)CCN3C(=O)Cc2ccc(Cl)c(NC(=O)Nc3cccc(C#N)c3)c2)CC1 | -0.57% |
| N#Cc1ccc(N[C@@H](CC2CCCCC2)C(=O)N[C@@H]2CCCc3ccccc32)c2ccccc12 | 0.46% |
| O=C(NCCCCN1CCC(c2ccc3c(c2OCCO)CCCC3)CC1)c1ccc2oc(-c3ccc(C(F)(F)F)cc3)cc2c1 | 1.2% |
| CC(=O)N(C)c1cccc(CNc2cc(C)nc(Nc3ccc(C)cc3)n2)c1 | 4.41% |
| O=C(N[C@@H](Cc1ccccc1)C(=O)NCCN1CCCC1)c1ccc(O)c(-c2ccc(Cl)c(Cl)c2)c1 | 7.15% |
| CN(C(=O)Nc1ccc(F)cc1)C1CCN(CCCCCNC(=O)/C=C/c2ccc(Cl)c(Cl)c2)CC1 | 1% |
| O=C(Cn1c(CCc2cccc(F)c2F)nc(=O)c2cccnc21)N(Cc1ccc(-c2ccc(C(F)(F)F)cc2)cc1)C1CCN(C2CCSCC2)CC1 | 3.24% |

Molecular target: Hexose transporter 1 (Plasmodium falciparum) (UniProt O97467)
Experiment: ST_JUDE_LEISH: Cytotoxicity at 2uM final concentration against transgenic Leishmania Mexicana promastigotes LmPfHT that are glucose transport deficient and complemented with the Plasmodium falciparum hexose transporter. Activity is measured by DNA content using SYBR green in vitro
Assay type: functional

| Structure (SMILES) | inhibition |
| --- | --- |
| CC(C)C[C@H](NC(=O)c1cc(-c2ccc(C(C)(C)C)cc2)no1)C(=O)O.CC(C)C[C@H](NC(=O)c1conc1-c1ccc(C(C)(C)C)cc1)C(=O)O | 0.89% |
| Cc1cc(N2CCN(C(=O)OC(C)(C)C)CC2)ccc1N | 8.78% |
| COc1cccc(NC(=O)Nc2cc(C)nc3ccccc23)c1 | 3.94% |
| CC(C)CN1CCC(COc2ccc3ncn(-c4cc(O[C@H](C)c5ccccc5C(F)(F)F)c(C(N)=O)s4)c3c2)CC1 | 74.7% |
| COc1ccc(-c2cccc(NC(=O)c3ccc(F)cc3)c2)cc1CNC(C)C | 3.31% |
| O=C1OC(c2ccccc2)(c2ccccn2)CN1C1CCN(Cc2cccn2-c2ccc(Cl)cc2)CC1 (stereo not given) | 1.43% |
| COc1ccc(C(=O)COc2cccc(/C=C/C(=O)O)c2)cc1OC | 0.15% |
| c1ccc(-c2ccc(-c3csc(Nc4ccncc4)n3)cc2)cc1 | 1.9% |
| CN1CCN(Cc2cc3cc(NC(=O)/C=C/c4cccc(Cl)c4)ccc3s2)CC1 | 0.04% |
| COc1cccc(C=NN=c2cc(C)[nH]c3ccccc23)c1 | 3.07% |
| O=C(Nc1ccccc1)N(Cc1cccc(-c2cccc(CNCc3ccc4c(c3)OCO4)c2)c1)C1CCN(Cc2ccccc2)CC1 | 1.69% |
| N#Cc1ccc(CN2CCCN(c3ccc(NC(=O)c4ccc(F)cc4)cc3)CC2)cc1 | 3.32% |
| COc1ccccc1-n1c(SCC(=O)Nc2ccccc2F)nc2cccnc21 | 1.38% |
| N#Cc1ccc2c(c1)CCN(CCC1CCC(NC(=O)c3cc4cccc([N+](=O)[O-])c4[nH]3)CC1)C2 (stereo not given) | 10.8% |
| O=C(Nc1ccccc1F)NC1CCN(c2ccnc(Nc3ccc(F)cc3)n2)C1 (stereo not given) | 0.72% |
| O=C(Nc1cccc(C(F)(F)F)c1)Nc1nc2ccc([N+](=O)[O-])cc2s1 | 4.44% |
| CN(C)C(CNc1ncnc2cc(Cl)ccc12)Cc1ccccc1 (stereo not given) | 3.87% |
| CCC(=O)N1CCc2cc(Br)cc(S(=O)(=O)N3CC(C)CC(C)C3)c21 (stereo not given) | 3.54% |
| O=C(NCCN1CCC(c2ccncc2)CC1)c1cccc(Nc2nccc(Nc3ccc(Oc4ccccc4)cc3)n2)c1 | -0.29% |
| CC(C)CCNC(=O)C1Cc2c([nH]c3cc(Br)ccc23)C2(CCN(Cc3ccccc3)CC2)N1 (stereo not given) | 11.3% |

| Structure (SMILES) | inhibition |
| --- | --- |
| CCN(CC)Cc1cccc(-c2cc3c(-c4ccc(C(=O)O)c(C(C)C)c4)ccnc3[nH]2)c1OC | 8.43% |
| COCCNCc1ccc(-c2ccc(CNc3ccc4ncccc4c3)cc2)cc1 | 4.18% |
| CCc1cn2c3c(cc(C(=O)N[C@@H](Cc4ccccc4)[C@H](O)CNC4CC4)cc13)N(CC)S(=O)(=O)CC2 | -0.31% |
| CCN(CC1CCN(CC2(O)CCOCC2)CC1)c1cc(C)nc(Nc2ccc(Cl)cc2)n1 | 0.27% |
| COc1ccc2ccccc2c1C=NN=c1cc(C)[nH]c2cc(C(F)(F)F)ccc12 | 8.24% |
| COc1cc2ccccc2cc1OCCCN1CCN(CC(c2ccc(F)cc2)N2CCN(C(C)C)CC2)CC1 (stereo not given) | -0.78% |
| Cc1[nH]c(C)c(C(F)(F)F)c(=O)c1-c1ccc(Oc2ccc(OC(F)(F)F)cc2)cc1 | 2.31% |
| Cc1cnc2ccc(NS(=O)(=O)c3ccc4c(Cl)cccc4c3)cc2c1N1CCNCC1 | 1.37% |
| CCCC(C)Nc1nc(C)cc(N[C@@H](CC(C)C)C(=O)NCc2ccc(C)cc2)n1 (stereo not given in full) | 4.01% |
| OCCN1CCN(Cc2ccc(-c3cccc(-c4nc5cc(F)ccc5[nH]4)c3)cc2)CC1 | -0.2% |
| Cc1cc(NC(=O)NCCN2CCC(NS(=O)(=O)c3cccc(Br)c3)C2)c2ccccc2n1 (stereo not given) | 0.98% |
| NC1CCN(Cc2ccc(-c3cccc(-c4nc5ccccc5[nH]4)c3)cc2)C1 (stereo not given) | 5.29% |
| COc1ccc2nccc([C@@H](O)CN3CCC(NCc4nc5cc(F)cc(F)c5[nH]4)CC3)c2c1 | 4.04% |
| CN1CCN(c2cc3c(cc2Cl)CCN3C(=O)Cc2ccc(Cl)c(NC(=O)Nc3cccc(C#N)c3)c2)CC1 | -0.51% |
| N#Cc1ccc(N[C@@H](CC2CCCCC2)C(=O)N[C@@H]2CCCc3ccccc32)c2ccccc12 | 1.88% |
| O=C(NCCCCN1CCC(c2ccc3c(c2OCCO)CCCC3)CC1)c1ccc2oc(-c3ccc(C(F)(F)F)cc3)cc2c1 | 2.49% |
| CC(=O)N(C)c1cccc(CNc2cc(C)nc(Nc3ccc(C)cc3)n2)c1 | 4.95% |
| O=C(N[C@@H](Cc1ccccc1)C(=O)NCCN1CCCC1)c1ccc(O)c(-c2ccc(Cl)c(Cl)c2)c1 | 3.32% |
| CN(C(=O)Nc1ccc(F)cc1)C1CCN(CCCCCNC(=O)/C=C/c2ccc(Cl)c(Cl)c2)CC1 | 1.65% |
| O=C(Cn1c(CCc2cccc(F)c2F)nc(=O)c2cccnc21)N(Cc1ccc(-c2ccc(C(F)(F)F)cc2)cc1)C1CCN(C2CCSCC2)CC1 | 4.36% |
